These results are taken from PubChem BioAssay (NCI).

This is part of a sample that, as a whole, favours compounds with a hit. Of some 83,000 tested, about 20% had one in any assay.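 In brief: 96-well plates, 48 h treatment, single concentration, percent growth endpoint.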 Values without a mark were called inactive. Active and inactive are the calls of the source. Rule for the calls: active = growth percent below 10; inactive = the rest.

Test systems include DU-145 prostate; K-562 leukemia; MALME-3M melanoma; MDA-MB-231 breast; RXF 393 renal; SF-268 CNS; SF-295 CNS; SF-539 CNS; UACC-257 melanoma; M14 melanoma; HCT-15 colon; HT29 colon; SNB-75 CNS; SNB-19 CNS; U251 CNS; PC-3 prostate; SK-MEL-5 melanoma; UACC-62 melanoma; LOX IMVI melanoma; SK-MEL-28 melanoma.
Common to all, as to assay: NCI-60 one-dose screen, 48 h (100 = growth as untreated, 0 = no growth, -100 = all killed)
Holding throughout (conditions): 10 µM unless noted

For the compound `Cn1ncc2c(C(=O)c3ccc(F)cc3)nc(C(C)(C)C)nc21`, the growth in the assay on DU-145 prostate is 102%; in the assay on K-562 leukemia it was 104%; in the assay with MALME-3M melanoma, 89.7%; with MDA-MB-231 breast, 102%; in the assay with RXF 393 renal, 94.1%; in the assay with SF-268 CNS, 97.3%. Also, the growth in the assay on SF-295 CNS is 99.6%; in the assay on SF-539 CNS it was 97.1%; in the assay with UACC-257 melanoma, 94.3%; in the assay on M14 melanoma, 100%; in the assay with HCT-15 colon it was 97.7%; in the assay with HT29 colon, 104%. In addition, the growth is 89.6% in the assay on SNB-75 CNS; 95.4% in the assay with SNB-19 CNS; 98.6% with U251 CNS; 92.5% with PC-3 prostate; 100% in the assay on SK-MEL-5 melanoma; 98% in the assay on UACC-62 melanoma. The growth in the assay with LOX IMVI melanoma is 95.7%; in the assay on SK-MEL-28 melanoma, 98%.
As for `CC(=O)OC[C@@]12Oc3c(cccc3-c3ccc(O)c4c3O[C@]3(COC(C)=O)C(=C4O)C(=O)C[C@H](C)[C@@H]3OC(C)=O)C(O)=C1C(=O)C[C@H](C)[C@@H]2OC(C)=O`, the growth with DU-145 prostate was 20.7%; in the assay with K-562 leukemia, 11.6%; with MALME-3M melanoma, -15.5% (active); in the assay on MDA-MB-231 breast, 5.9% (active); in the assay on RXF 393 renal, 11.9%; with SF-268 CNS, 17.2%. The growth with SF-295 CNS was -21.9% (active); in the assay on SF-539 CNS, 18.4%; in the assay on UACC-257 melanoma, -8.95% (active); in the assay on M14 melanoma, 21.8%; with HCT-15 colon it was 11.9%; in the assay with HT29 colon it was 10.4%. The growth in the assay with SNB-75 CNS is -10.4% (active); in the assay with SNB-19 CNS it was 17.7%; in the assay on U251 CNS, 16.6%; with PC-3 prostate, 11.6%; with SK-MEL-5 melanoma it was -62.8% (active); in the assay with UACC-62 melanoma, -36.9% (active). In addition, the growth with LOX IMVI melanoma is -66.1% (active); in the assay with SK-MEL-28 melanoma it was 9.46% (active).
On to `CCCCCCN1C=C/C(=C\C(=O)n2ccc3ccccc32)c2ccccc21`, for which the growth was 74% in the assay on DU-145 prostate; 31.8% in the assay on K-562 leukemia; 70.6% in the assay on MALME-3M melanoma; 73% in the assay with MDA-MB-231 breast; 74.3% with RXF 393 renal; 80.9% in the assay on SF-268 CNS. For the same compound, the growth is 34.4% in the assay with SF-295 CNS; 87% with SF-539 CNS; 71.6% in the assay on UACC-257 melanoma; 78.5% in the assay with M14 melanoma; 79.6% in the assay with HCT-15 colon; 65.1% in the assay with HT29 colon. The growth was 65.8% in the assay with SNB-75 CNS; 56.7% in the assay with SNB-19 CNS; 46.9% in the assay with U251 CNS; 58.6% in the assay with PC-3 prostate; 30.8% with SK-MEL-5 melanoma; 57.9% in the assay with UACC-62 melanoma. In addition, the growth was 18.7% with LOX IMVI melanoma and 101% with SK-MEL-28 melanoma.
Regarding `CCOC(=O)c1cnc2c(-c3ccc(Cl)c(Cl)c3)cnn2c1`, the growth in the assay on DU-145 prostate was 104%; in the assay on K-562 leukemia it was 21.7%; in the assay with MALME-3M melanoma, 75.7%; in the assay on MDA-MB-231 breast, 81.5%; in the assay on RXF 393 renal, 79.7%; in the assay with SF-268 CNS it was 92.7%. For the same compound, the growth is 82.9% in the assay with SF-295 CNS; 85.9% with SF-539 CNS; 81.9% in the assay on UACC-257 melanoma; 60% in the assay on M14 melanoma; 40.8% in the assay on HCT-15 colon; 56.8% in the assay on HT29 colon. Also, the growth in the assay with SNB-75 CNS is 59.9%; in the assay on SNB-19 CNS, 82.5%; in the assay with U251 CNS, 80.4%; in the assay on PC-3 prostate, 73%; in the assay on SK-MEL-5 melanoma, 79.8%; in the assay on UACC-62 melanoma, 60.8%. For the same compound, the growth was 79% in the assay with LOX IMVI melanoma and 80.4% in the assay on SK-MEL-28 melanoma.
Consider `N#C/C(=C\c1ccc(-c2ccc(Cl)cc2)o1)C(=O)Nc1ncc(Cc2ccc(Br)cc2)s1`, for which the growth is 9.81% (active) in the assay on DU-145 prostate; 42.7% in the assay with K-562 leukemia; -34.1% (active) with MALME-3M melanoma; 3.41% (active) with MDA-MB-231 breast; 33.1% with RXF 393 renal; 33.2% in the assay with SF-268 CNS. In addition, the growth was -2.23% (active) in the assay with SF-295 CNS; 1.63% (active) with SF-539 CNS; 46.6% in the assay on UACC-257 melanoma; 10.2% with M14 melanoma; 15.3% in the assay on HCT-15 colon; 7.27% (active) in the assay with HT29 colon. For the same compound, the growth was -18.1% (active) with SNB-75 CNS; 3.38% (active) with SNB-19 CNS; -81.9% (active) in the assay with U251 CNS; 9.73% (active) with PC-3 prostate; 51.9% in the assay on SK-MEL-5 melanoma; 1% (active) in the assay on UACC-62 melanoma. Moreover, the growth with LOX IMVI melanoma is -69.7% (active); with SK-MEL-28 melanoma it was 11%.
Regarding `CCNCCOc1ccc(/C(=C(/CC)c2ccc(Cl)cc2)c2ccc(OCCCN(C)C)cc2)cc1`, the growth in the assay on DU-145 prostate was -91.7% (active); in the assay with K-562 leukemia it was 0.0244% (active); in the assay with MALME-3M melanoma it was -85.1% (active); in the assay on MDA-MB-231 breast it was -87.2% (active); in the assay on RXF 393 renal, -92.1% (active); in the assay on SF-268 CNS, -66.7% (active). Moreover, the growth in the assay with SF-295 CNS was -85.8% (active); in the assay on SF-539 CNS, -93.9% (active); in the assay with UACC-257 melanoma it was -82.8% (active); in the assay on M14 melanoma, -86.9% (active); with HCT-15 colon, -84.8% (active); in the assay on HT29 colon, -36.4% (active). Moreover, the growth is -71.1% (active) in the assay with SNB-75 CNS; -86% (active) in the assay on SNB-19 CNS; -70.7% (active) in the assay with U251 CNS; -56.4% (active) in the assay on PC-3 prostate; -95.2% (active) with SK-MEL-5 melanoma; -90% (active) with UACC-62 melanoma. Moreover, the growth in the assay on LOX IMVI melanoma is -89.2% (active); in the assay with SK-MEL-28 melanoma, -94.3% (active).
On to `COc1ccc(/C=N/N=C(/c2ccccc2)c2ccc3nc(-c4ccc(Cl)cc4)[nH]c3c2)cc1`, for which the growth in the assay with DU-145 prostate is 86.5%; in the assay with K-562 leukemia, 47.9%; with MALME-3M melanoma, 90.6%; in the assay on MDA-MB-231 breast, 95%; in the assay with RXF 393 renal, 83.3%; in the assay with SF-268 CNS it was 88.7%. Besides, the growth in the assay on SF-295 CNS is 81.3%; with SF-539 CNS, 87.7%; in the assay with UACC-257 melanoma it was 101%; with M14 melanoma, 75.3%; in the assay on HCT-15 colon, 59.7%; in the assay on HT29 colon, 65.7%. Besides, the growth in the assay with SNB-75 CNS is 106%; with SNB-19 CNS, 84.2%; in the assay on U251 CNS it was 79.4%; in the assay with PC-3 prostate, 54.7%; in the assay on SK-MEL-5 melanoma it was 81%; in the assay with UACC-62 melanoma, 91.9%. For the same compound, the growth in the assay on LOX IMVI melanoma was 77.6%; in the assay on SK-MEL-28 melanoma, 88.4%.
